# ClpP mod = qHTS Assay for Activators of ClpP | purified B. subtilis ClpP, FRET peptide cleavage, 20 min | Potency, µM (series often up to 57.5 µM), for inactives: at the top dose activity change, negative = active | 340,000 compounds, 1.9% hits; active = well fitted falling curve with a large enough effect; inconclusive = small, poorly fitted or top-dose-only effect; inactive = no such curve, though single readings can be large or run the other way; also: the source files actives as falling curves though it sought activators and does not explain the sign; nearly all actives have a fitted effect of over 65% in size
#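 Buffer: 100 mM Tris/HCl pH8, 100 mM KCl, 0.05% low protease BSA, 2.5% glycerol, 0.01% Tween-20. ClpP 10 microg/mL final; 20 min RT; delta FRET normalized to ADEP and DMSO controls.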
# TDP1 inh = blocks human tyrosyl-DNA phosphodiesterase 1 | Potency, µM (top dose mostly 130 µM), for inactives: at the highest dose activity change, negative = inhibition, actives largely listed as inhibitors | AID 485290 | recombinant TDP1, AlphaScreen DNA substrate cleavage | Q9NUW8 | 350,000 compounds, 0.28% hits; active = well fitted curve in the direction sought with a large enough effect; inconclusive = small, poorly fitted or top-dose-only effect, or another doubt; inactive = no such curve, though single readings can be large; an effect the other way counts as inactive or inconclusive; also: % is scaled to controls: 0 for no effect and ±100 for the full control effect; nearly all actives have a fitted effect of over 40% in size
#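 Here, a 5' biotin and 3' phosphotyrosine-FITC DNA oligonucleotide reports Tdp1 activity: intact substrate bridges AlphaScreen beads, while cleavage leaves a 3' phosphate and drops signal. All incubations at room temperature.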
# 12-LOX inh = blocks human arachidonate 12S-lipoxygenase | Potency, µM (titrated, usually from 108 µM), without a hit: at the top dose activity change, negative = inhibition, actives largely listed as inhibitors | AID 1671190 | 580,000 compounds, 1.1% hits | purified 12hLO, xylenol orange hydroperoxide absorbance; active = well fitted curve in the direction sought with a large enough effect; inconclusive = small, poorly fitted or top-dose-only effect, or another doubt; inactive = no such curve, though single readings can be large; an effect the other way counts as inactive or inconclusive; also: % is scaled to controls: 0 for no effect and ±100 for the full control effect
#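 Hydroperoxide product was detected by ferrous iron/xylenol orange as the 573 to 405 nm absorbance ratio. Arachidonic acid at 40 uM (final) was turned over for 30 min at room temperature by 150 nM human 12hLO, pH 7.0 Hepes buffer, after 15 min compound preincubation.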
# Rango dissoc inh = inhibition of RanGTP-driven Rango-importin beta dissociation; O95149+P62826; Biochemical FRET Rango-importin beta, RanGTP-induced dissociation; Potency, µM (titrated, usually from 46.1 µM), for the others: top-dose activity change, negative = inhibition; 340,000 compounds, 0.071% hits; AID 540253; also: % of control where 0% means no effect; nearly all actives have a fitted effect of over 45% in size
#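 FRET read at 45 min, room temperature: inhibitors block the CFP/YFP signal rise when RanGTP (0.6 uM Ran, 2 mM GTP, 0.2 uM RCC1) frees Rango (0.1 uM) from importin beta (0.25 uM). Pre-read after 5 min compound exposure flags interference.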
# TSG101-PTAP inh = blocks PTAP/TSG101 interaction to inhibit HIV-1 budding | Fluorescence polarization, FITC-PTAP peptide / Tsg101 binding | AID 493005 | 340,000 tested, under 10 active | Potency, µM (doses to about 115 µM), inactives show at the top dose activity change, negative = inhibition, usual class: inhibitors | Q99816; active = well fitted inhibition curve with a large enough effect in the main read-out, with a control signal flat, not every such curve was filed as active; inconclusive = small, poorly fitted or top-dose-only effect, or effect the other way, or a change in a side signal; inactive = no such curve, though single readings can be large or run the other way; also: % of control where 0% means no effect
#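 Tsg101 binding domain (10 uM final) was mixed with compound and a FITC-labeled PTAP peptide (50 nM final) in HEPES pH 7.5 buffer with NaCl, Tween 20, EDTA and TCEP; fluorescence polarization was read after 20 min at r.t.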
# Rango-impB inh = Rango-importin beta binding inhibition; Potency, µM (titrated, usually from 92.2 µM), without a hit: top-dose inhibition of complex formation; Rango CFP/YFP FRET sensor + importin beta, 45 min; AID 540263; 340,000 compounds, 0.031% hits;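 also: 0% = DMSO wells and 100% = buffer wells lacking importin beta; nearly all actives have a fitted effect of over 15% in size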
#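 FRET biosensor Rango (snurportin 1 IBB between N-terminal EYFP and C-terminal Cerulean), 50 nM in PBS/1 mM DTT/0.02% Tween-20/0.1% BSA, preincubated 5 min RT with compound; 0.125 microM importin beta added, 45 min RT, CFP/YFP FRET ratio read.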
# Starred values were filed as active, the others as inactive; ? = inconclusive; · = not tested or not shown; ! = a repeat was not active; [ ] = dose if it differs, or a comment. Hits are enriched below; roughly 2.4% of the tested compounds scored in any of these assays. Unless noted, calls follow the shape of the full dose curve. Potency is read from the fitted curve at half-maximal effect.
SMILES,ClpP mod,TDP1 inh,12-LOX inh,Rango dissoc inh,TSG101-PTAP inh,Rango-impB inh
CN(c1ccc(C(=O)Nc2cccnc2)cc1)S(=O)(=O)c1ccccc1,·,-2.6%,-6.2%,20.0%,0.7%,3.6%
Cc1ccc(-c2nn(-c3ccccc3)cc2C2CC(c3cccs3)=NN2C(=O)CCCC(=O)O)cc1 (stereo not drawn),-25.8%,4.7%,?,-6.4%,-6.9%,0.6%
COc1ccc(NC(=O)CN(C2CCCCC2)S(C)(=O)=O)cc1OC,-0.7%,1.1%,-4.9%,8.8%,-3.6%,-2.0%
COc1ccc(O)c(/C=N/NC(=O)CCC(=O)Nc2cccc(C)c2)c1,·,·,3.0%,-9.4%,-8.9%,9.7%
Cc1sc(NC(=O)/C=C/c2cccs2)c(C#N)c1C,·,·,7.94µM*,·,·,·
O=C(c1ccc(F)c(F)c1)N1CCC(Oc2ncccc2C(=O)N2CCCCC2)C1 (stereo not drawn),·,·,-13.0%,·,·,·
CCOC(=O)c1[nH]c(C)c(/C(Br)=C/Br)c1C,·,·,6.31µM*,·,·,·
Cc1[nH]c2ccccc2c1C(=O)NCc1ccccc1,·,·,19.9%,·,·,·
CCCOc1cccc(CN)c1,·,·,-2.6%,·,·,·
Cc1ccc(C(=O)N2CCC3(CC2)NC(=O)N(c2ccccc2)N3)cc1,·,·,1.26µM*,·,·,·
O=[N+]([O-])c1cc(C(F)(F)F)ccc1NCCNC(=S)Nc1ccc(Cl)cc1,0.4%,5.9%,39.8µM*,8.8%,-6.6%,0.1%
Cc1cc(C2CCCCC2)n(O)c(=O)c1,-2.7%,9.6%,39.8µM*!,-7.6%,-1.9%,-4.0%
Cc1cccc(N2C(=O)N(c3ccccc3C)C3CS(=O)(=O)CC32)c1 (stereo not drawn),28.2µM*,3.1%,-22.0%,0.1%,4.9%,0.1%
Cc1cc(C)n2nc(SCC(=O)N3CCCC3)nc2n1,1.2%,0.6%,-7.0%,0.1%,-4.3%,-1.2%
CCN(CC)c1ccc2cc(-c3nc(-c4ccccc4F)no3)c(=O)oc2c1,25.1µM*,-2.6%,-10.8%,·,·,·
COc1ccc2c(c1)CCCC(Br)C2=O (stereo not drawn),-1.0%,·,39.8µM*,-15.2%,-0.4%,1.6%
CN(C)c1oc(-c2ccccc2Cl)nc1C#N,14.1µM*,0.0%,-10.2%[57.4 µM],-1.0%,-0.5%,-0.9%
CCOc1ccc2oc(-c3ccccc3)c(C(N)=O)c2c1,2.8%,·,3.0%,-1.5%,0.5%,-2.0%
COCCCNC(=O)c1cc(-c2cc(C)ccc2C)nc2ccccc12,·,·,-0.5%,·,·,·
COc1cc(/C=C/C(=O)OCC(=O)NC(=O)NC(C)C)cc(S(=O)(=O)N2CCc3ccccc32)c1OC,20µM*,2.5%,-1.9%,40.6%,-5.2%,-2.7%
Cc1ccc(C)n1C1C(=O)N(Cc2ccc(C(F)(F)F)cc2)c2ccc(F)cc21 (stereo not drawn),·,·,25.1µM*,·,·,·
Nc1sc(-c2ccccc2)cc1C(=O)NCCc1ccc(Cl)cc1,-20.0%,·,39.8µM*,·,·,·
CC(=O)c1ccc(S(=O)(=O)Nc2ccc(C(=O)N3c4ccccc4CC3C)cc2)cc1 (stereo not drawn),·,·,-2.7%,·,·,·
CC(C)CCNC(=O)COc1ccc2c3c(c(=O)oc2c1)CCC3,10µM*,4.2%,-25.8%,-1.7%,-0.9%,-1.2%
CN1CCc2nc3sc(C(=O)c4ccc(Cl)cc4)c(N)c3cc2C1,·,·,35.5µM*,·,·,·
SMILES,ClpP mod,TDP1 inh,12-LOX inh,Rango dissoc inh,TSG101-PTAP inh,Rango-impB inh
Cc1ccc2cc(C(c3nnnn3C3CCCC3)N3CCOCC3)c(=O)[nH]c2c1C (stereo not drawn),?,7.9%,?,-13.6%,-3.1%,-3.1%
O=C1NN(c2ccc(F)cc2)C(=O)/C1=C\C=C\c1ccco1,-1.4%,2.7%,44.7µM*,-2.9%,-2.0%,-0.9%
COc1cc(C)c2c(c1C=O)Oc1c(c(C)c(O)c3c1C(O)OC3=O)OC2=O (stereo not drawn),3.0%,·,?,?,-5.6%,?
CCCn1nc(C(=O)Nc2nccs2)c2ccccc2c1=O,·,·,9.4%,·,·,·
CCOc1cc2c(c3c1C(c1ccccc1)N(S(=O)(=O)c1ccc(C)cc1)C3)C(=O)C=CC2=O (stereo not drawn),1.4%,·,1.12µM*,·,·,·
N#Cc1nc(-c2ccc(OCc3ccccc3)cc2)oc1NCc1ccco1,10µM*,8.3%,-1.5%,-16.8%,2.5%,0.8%
CC1Cn2c(C(=O)NCCc3ccc(Cl)cc3)cc3cccc(c32)S1 (stereo not drawn),31.6µM*,0.0%,?,·,·,·
Cc1ccc(CN2C(=O)C(=O)c3cc(Br)cc(C)c32)cc1,-1.5%,10.1%,14.1µM*,·,·,·
CCCN1C(=O)S/C(=C/c2ccc(N3CCOCC3)o2)C1=O,·,5.6%,?,?,?,?
CC(=O)Nc1cccc2cc(O)ccc12,·,·,-21.8%,6.1%,-4.0%,2.2%
COc1ccnc(NCc2cccc(C(F)(F)F)c2)c1C#N,?,4.9%,9.5%[57.4 µM],-0.9%,-0.6%,-2.4%
CCOc1cc(N2CCOCC2)c(OCC)cc1NC(C)C(=O)N1CCC(C)CC1 (stereo not drawn),2.4%,5.5%,35.5µM*,5.0%,-7.6%,-3.1%
CCOC(=O)CN1C(=O)S/C(=C/c2ccco2)C1=O,0.3%,3.9%,27.9%,-12.6%,-1.1%,?
CCOc1ccc2oc(-c3ccccc3)c(C(=O)N(C)C)c2c1,25.1µM*,7.0%,9.3%,1.4%,-5.3%,1.8%
Cc1cc(NCCCn2ccnc2)n2nc(-c3ccc(Cl)cc3)cc2n1,?,4.7%,-1.0%,-7.4%,-2.2%,?
O=C1NN(c2ccc(F)cc2)C(=O)/C1=C\c1cnn(-c2ccccc2)c1,·,4.7%,-19.3%,·,·,·
CCN(CC)CCN1C(=O)c2ccccc2NC1c1cccc(F)c1 (stereo not drawn),?,-4.2%,-11.5%,-11.9%,-0.6%,-1.8%
Cc1c(C(C)(C(=O)O)c2c(C)n(C)c3ccccc23)c2ccccc2n1C,·,·,86.6%,·,·,·
CCCCNC(=O)c1cc2c(=O)n3cccc(C)c3nc2n(Cc2ccncc2)c1=N,3.55µM*,2.8%,-12.9%,?,-9.3%,?
Cc1ccc(F)c(NC(=O)c2cc3c(N4CCSCC4)nc(C)cn3n2)c1,·,·,12.6%,·,·,·
O=c1oc2ccc(Cl)cc2cc1S(=O)(=O)N1CCCC1,·,·,21.8%,·,·,·
CCOC(=O)c1c(-c2ccccc2)csc1NC(=S)N(CC)CC,·,-1.9%,-9.1%,14.8%,-3.7%,2.4%

# Screening data as filed in PubChem BioAssay.
